Source: PubChem (Broad Institute)
A selection: hits, their analogues and other compounds. The true share with any hit is near 2.6%.
STAT3 SMM = STAT3 binders, primary screen, biochemical, small molecule microarray, single point, set 2. Signal transducer and activator of transcription 3 (Homo sapiens), P40763. His-STAT3 binding, anti-His fluorescence. calls only. actives 0.2% (n = 17,000). AID 624138, 2012;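 active = compounds whose four printed spots each show fluorescence over background unusually high for their array block, chance value under 7%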
NFkB SMM = binders of NF-kB p50 subunit, primary screen, biochemical, small molecule microarray, anti-His fluorescence; AID 624139, 2012; anti-His fluorescence binding; calls only; actives 1.3% (n = 17,000); Nuclear factor NF-kappa-B p105 subunit (Homo sapiens), P19838;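 active = spot fluorescence over background significantly raised, with a chance value under 7% in all four replicate spots of the compound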;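 also: probe protein is his-tagged human p50 processed subunit at 1 µg/ml; raw spot fluorescence signals with no normalization applied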
mut p53 react = mutant p53 pathway re-activators, primary screen, cell-based, SW480, luciferase, single point, HTS; activation, % at 9.98 µM; SW480 PUMA-promoter luciferase, p53 mutant reactivation; actives 1.5% (n = 28,000); in the data active = activation above about 52%
Myc binder = binders of human c-Myc, primary screen, biochemical, small molecule microarray, anti-His fluorescence. Myc proto-oncogene protein (Homo sapiens), P01106. His-c-Myc binding. calls only. actives 1.5% (n = 17,000). AID 624141, 2012;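 active = spot fluorescence over background with P-value below 7% in all four replicate spots, showing protein binding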;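 also: score is binary with 100 for all four spots passing and 0 otherwise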
Target sequence (P01106 whole entry, looked up): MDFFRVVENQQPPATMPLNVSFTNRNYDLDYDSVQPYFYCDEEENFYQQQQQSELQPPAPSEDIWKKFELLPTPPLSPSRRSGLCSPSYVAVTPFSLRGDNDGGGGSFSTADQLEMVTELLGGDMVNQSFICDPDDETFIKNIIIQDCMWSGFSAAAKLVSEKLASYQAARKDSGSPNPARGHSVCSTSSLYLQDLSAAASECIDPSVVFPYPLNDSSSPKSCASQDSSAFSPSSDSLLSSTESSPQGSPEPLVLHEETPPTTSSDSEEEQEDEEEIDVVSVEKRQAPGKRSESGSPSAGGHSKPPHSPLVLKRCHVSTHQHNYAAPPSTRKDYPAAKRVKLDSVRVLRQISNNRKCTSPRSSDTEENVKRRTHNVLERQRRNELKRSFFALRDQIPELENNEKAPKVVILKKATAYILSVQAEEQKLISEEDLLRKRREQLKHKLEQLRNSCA
p53 mut binder = binders of human mutant p53, primary screen, biochemical, small molecule microarray, anti-GST fluorescence | mutant tumor protein p53 (GST-tagged), Homo sapiens | small molecule microarray binding | calls only | actives 0.4% (n = 17,000) | AID 624136, 2012;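 active = compounds whose four printed spots each glow above background more than chance allows, each with a p-value under 7%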
* = called active by the depositor; i = inactive; / = no result given; + = active, no number.

SMILES	STAT3 SMM	NFkB SMM	mut p53 react	Myc binder	p53 mut binder
C[C@H]1CCCCO[C@@H](CN(C)C)[C@@H](C)CN([C@@H](C)CO)C(=O)c2cc(NC(=O)c3ccncc3)ccc2O1	i	i	-6	i	i
CC(C)NC(=O)N(C)C[C@H]1Oc2ccc(NC(=O)CCCN(C)C)cc2C(=O)N([C@H](C)CO)C[C@@H]1C	i	i	9	i	i
CCOC(=O)c1c(NC(=S)NC(=O)c2ccc(OC)c([N+](=O)[O-])c2)sc2c1CCC2	i	i	-4	+	i
CC(C)(CO)NCc1ccc(-c2ccccc2)o1	i	i	6	i	i
COc1ccc(CO[C@H]2O[C@H](CO)[C@@H](O)[C@H](O)[C@H]2NC(C)=O)c2cc(C)oc12	i	i	-1	i	i
O=C1c2ccccc2C2CC(c3cc(Cl)ccc3Cl)=NN12 (configuration not stated)	/	/	79*	/	/
COc1ccc(NC(=O)C(C)NS(=O)(=O)c2ccc(F)cc2)cc1Cl (configuration not stated)	/	/	4	/	/
CC(C)NC(=O)Nc1cccc2c1O[C@H](CN(C)Cc1ccccc1)[C@H](C)CN([C@@H](C)CO)C2=O	i	i	6	i	i
Cc1cc(Cl)c(S(=O)(=O)Nc2cccnc2)cc1OCC(N)=O	i	i	-10	i	i
CC(C)NC(=O)N(C)C[C@H]1OCCCC[C@H](C)Oc2ccc(NC(=O)Nc3ccc(C(F)(F)F)cc3)cc2C(=O)N([C@@H](C)CO)C[C@H]1C	i	+	-19	+	i
C=CCNc1nc(N)c(C(=O)Nc2cc(C)on2)s1	i	i	70*	i	i
CCC(=O)Nc1ccc(Cl)c(NC(=O)COc2ccccc2C)c1	/	/	107*	/	/
C[C@@H]1CN([C@H](C)CO)C(=O)c2cccc(NS(=O)(=O)c3ccc(Cl)cc3)c2O[C@H]1CN(C)C(=O)Nc1cccc2ccccc12	i	i	-17	i	i
C[C@]12CCC(=O)C=C1CC[C@@H]1C2CC[C@@]2(C)C1CC[C@@H]2C(=O)CO (some centres not stated)	i	i	-11	i	+
O=C(NCC(c1ccccc1)c1c[nH]c2ccccc12)Nc1ccc(Cl)cc1 (configuration not stated)	i	i	-3	i	i
CC(=O)c1cccc(N(CC(=O)Nc2ccc(Br)cc2F)S(C)(=O)=O)c1	/	/	6	/	/
COc1ccc(NC(=O)c2ccc(OC(C)C(=O)Nc3ccccc3C(F)(F)F)cc2)cc1Cl (configuration not stated)	/	/	-2	/	/
CCOC(=O)c1cc(-c2ccccc2)sc1NC(=S)Nc1cnccn1	i	i	-32	i	i
CC(C)NC(=O)N(C)C[C@@H]1OCCCC[C@@H](C)Oc2ccc(NC(=O)c3ccccc3)cc2C(=O)N([C@@H](C)CO)C[C@@H]1C	i	i	8	i	i
O=C(CNC(=O)c1cn(-c2ccccc2)nc1-c1ccccc1)c1ccccc1	i	i	121*	i	i
COc1ccc(CN(C)C[C@H]2Oc3ccc(NS(=O)(=O)c4ccc(OC)cc4)cc3CC(=O)N([C@@H](C)CO)C[C@@H]2C)cc1	i	i	4	i	i
O=C1O[C@H](c2ccccc2)[C@H](c2ccccc2)N2[C@H]1[C@@H](C(=O)N1CCCCCCC1)[C@]1(C(=O)Nc3ccc(C#CC4=CCCCC4)cc31)[C@H]2c1ccccc1OCCO	i	+	/	+	+
Cc1noc(C)c1S(=O)(=O)Nc1ccc2c(c1)C(=O)N([C@H](C)CO)C[C@H](C)[C@@H](CN(C)C(=O)Nc1cccc3ccccc13)OCCCC[C@H](C)O2	i	+	/	+	i
O=C(N[C@@H](Cc1ccccc1)Cn1cc(CN2C(=O)COC[C@H]2c2ccccc2)nn1)c1ccccc1	i	i	/	i	+
COc1cccc(OCCCCSc2ncccn2)c1	/	/	18	/	/
SMILES	STAT3 SMM	NFkB SMM	mut p53 react	Myc binder	p53 mut binder
N#Cc1ccc(NC(=O)CCN2C(=O)c3ccccc3C2=O)cc1	/	/	39	/	/
CCOc1ccc(NC(=O)c2c(NC(=O)c3ccco3)sc3c2CCCCC3)cc1	/	/	-79	/	/
CNC[C@H]1OCCCC[C@H](C)Oc2ccc(NS(=O)(=O)c3c(C)noc3C)cc2C(=O)N([C@H](C)CO)C[C@H]1C	i	i	1	i	i
O=C(CN1C(=O)c2cccc3cccc1c23)Nc1ccccc1C(=O)N1CCCC1	/	/	-9	/	/
CC(Oc1ccc(Cl)cc1Cl)C(=O)Nc1cccc(-c2nnc(-c3ccccc3)o2)c1 (configuration not stated)	/	/	81*	/	/
C[C@H]1CCCCO[C@H](CN(C)C(=O)c2ccccc2)[C@@H](C)CN([C@@H](C)CO)C(=O)c2cc(NC(=O)Nc3ccc4c(c3)OCO4)ccc2O1	i	i	-25	i	+
C#C[C@]1(O)CC[C@H]2[C@@H]3CCC4=Cc5oncc5C[C@]4(C)[C@H]3CC[C@@]21C	i	i	/	+	/
